From article PMC7862700, “An all-to-all approach to the identification of sequence-specific readers for epigenetic DNA modifications on cytosine”

Assays:
Experiment in all cases: DAPPL (digital affinity profiling via proximity ligation, sequencing); 10 mM Tris-HCl pH 7.5, 50 mM NaCl, 1 mM DTT, 4% glycerol, room temperature, 30 min; GST-TFs on glutathione beads, 16-mer random dsDNA library, 0.1% formaldehyde crosslink after washing; high values mean tight binding
Conditions in all cases: protein: recombinant; tags: N-terminal GST; dsDNA, one strand shown
[1] = target: T1, FLI1 (Homo sapiens, UniProt Q01543 1-452)
T1 sequence: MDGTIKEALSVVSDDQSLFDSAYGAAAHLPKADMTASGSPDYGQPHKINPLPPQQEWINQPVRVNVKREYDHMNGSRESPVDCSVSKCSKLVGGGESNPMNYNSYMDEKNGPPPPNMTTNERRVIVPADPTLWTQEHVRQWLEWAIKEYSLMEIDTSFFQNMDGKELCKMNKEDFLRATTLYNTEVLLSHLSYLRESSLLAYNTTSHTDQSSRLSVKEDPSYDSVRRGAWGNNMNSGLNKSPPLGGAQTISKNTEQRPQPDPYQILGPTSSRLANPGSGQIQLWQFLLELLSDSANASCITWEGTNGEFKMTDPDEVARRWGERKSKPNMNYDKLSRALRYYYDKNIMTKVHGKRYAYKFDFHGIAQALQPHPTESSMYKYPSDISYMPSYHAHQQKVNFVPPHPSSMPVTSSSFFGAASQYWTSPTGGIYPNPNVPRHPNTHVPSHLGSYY
How it was run: (§1)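 Binding signal is each hexamer's read frequency for a factor divided by its frequency in the tag-only sample. The factors were GST-fused human transcription factors from yeast, captured on glutathione beads, DNA-barcoded and pooled with that sample. Pools were incubated with 200 nmole of a random double-stranded 16-mer DNA library in Tris/NaCl/DTT/glycerol buffer at room temperature for 30 min, then washed, crosslinked with 0.1% formaldehyde, proximity-ligated with BsaI/T4 ligase (1 h, 37 °C), PCR-amplified and sequenced on an Illumina NextSeq500.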

[2] = target: T2, ELK1 (Homo sapiens, UniProt P19419 1-428)
T2 sequence: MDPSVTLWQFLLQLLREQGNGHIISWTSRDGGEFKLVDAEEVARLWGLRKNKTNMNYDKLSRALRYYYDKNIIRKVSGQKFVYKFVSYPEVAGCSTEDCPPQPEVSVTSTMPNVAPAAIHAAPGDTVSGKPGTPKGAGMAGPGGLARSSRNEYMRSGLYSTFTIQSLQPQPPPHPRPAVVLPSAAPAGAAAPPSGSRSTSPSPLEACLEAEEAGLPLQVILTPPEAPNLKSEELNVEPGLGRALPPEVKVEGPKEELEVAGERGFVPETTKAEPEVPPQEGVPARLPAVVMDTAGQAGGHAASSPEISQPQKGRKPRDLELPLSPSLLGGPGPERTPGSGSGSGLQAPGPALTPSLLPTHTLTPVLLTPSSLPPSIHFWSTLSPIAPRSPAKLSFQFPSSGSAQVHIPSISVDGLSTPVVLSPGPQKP
How it was run: as §1

[3] = target: T3, GABPA (Homo sapiens, UniProt Q06546 1-454)
T3 sequence: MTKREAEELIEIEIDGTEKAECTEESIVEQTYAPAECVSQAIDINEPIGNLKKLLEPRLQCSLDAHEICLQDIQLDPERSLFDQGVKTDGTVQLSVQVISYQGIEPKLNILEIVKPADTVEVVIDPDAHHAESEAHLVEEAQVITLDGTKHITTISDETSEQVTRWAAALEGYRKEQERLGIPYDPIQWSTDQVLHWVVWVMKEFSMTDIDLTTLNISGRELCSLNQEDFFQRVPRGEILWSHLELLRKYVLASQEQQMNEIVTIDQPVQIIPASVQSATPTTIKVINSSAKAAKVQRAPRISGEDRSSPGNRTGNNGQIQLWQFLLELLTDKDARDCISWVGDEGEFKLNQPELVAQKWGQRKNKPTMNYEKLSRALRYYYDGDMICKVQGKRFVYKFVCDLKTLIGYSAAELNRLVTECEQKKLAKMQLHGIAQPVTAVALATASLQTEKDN
How it was run: as §1

[4] = target: T4, ERG (Homo sapiens, UniProt P11308 1-479)
T4 sequence: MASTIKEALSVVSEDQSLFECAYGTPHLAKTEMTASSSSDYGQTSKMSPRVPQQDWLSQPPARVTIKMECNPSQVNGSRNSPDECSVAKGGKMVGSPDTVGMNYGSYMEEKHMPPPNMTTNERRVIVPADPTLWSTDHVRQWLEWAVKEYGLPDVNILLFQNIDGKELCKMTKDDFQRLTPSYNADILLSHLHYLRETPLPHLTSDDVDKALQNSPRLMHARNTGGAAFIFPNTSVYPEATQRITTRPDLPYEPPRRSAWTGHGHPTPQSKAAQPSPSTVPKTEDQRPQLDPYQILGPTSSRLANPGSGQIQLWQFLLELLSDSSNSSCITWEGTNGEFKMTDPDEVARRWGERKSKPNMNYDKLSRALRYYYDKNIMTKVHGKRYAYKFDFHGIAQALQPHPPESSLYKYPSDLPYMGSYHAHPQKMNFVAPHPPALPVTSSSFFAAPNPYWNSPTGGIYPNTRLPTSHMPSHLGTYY
How it was run: as §1

[5] = target: ELF1 (Homo sapiens, UniProt P32519 1-619)
How it was run: as §1

[6] = target: T5, EHF (Homo sapiens, UniProt Q9NZC4 1-300)
T5 sequence: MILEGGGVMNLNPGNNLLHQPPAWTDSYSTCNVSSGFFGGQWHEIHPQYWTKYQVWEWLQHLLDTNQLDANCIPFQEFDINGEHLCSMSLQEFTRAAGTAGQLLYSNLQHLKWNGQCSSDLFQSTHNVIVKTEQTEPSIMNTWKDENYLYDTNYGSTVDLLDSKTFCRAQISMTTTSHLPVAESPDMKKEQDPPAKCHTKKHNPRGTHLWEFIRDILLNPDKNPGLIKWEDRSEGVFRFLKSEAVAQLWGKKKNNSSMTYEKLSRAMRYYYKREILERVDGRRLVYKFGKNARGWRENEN
How it was run: as §1

[7] = target: SPI1 (Homo sapiens, UniProt P17947 1-270)
How it was run: as §1

[8] = target: SPIB (Homo sapiens, UniProt Q01892 1-262)
How it was run: as §1

[9] = target: T6, ELK3 (Homo sapiens, UniProt P41970 1-407)
T6 sequence: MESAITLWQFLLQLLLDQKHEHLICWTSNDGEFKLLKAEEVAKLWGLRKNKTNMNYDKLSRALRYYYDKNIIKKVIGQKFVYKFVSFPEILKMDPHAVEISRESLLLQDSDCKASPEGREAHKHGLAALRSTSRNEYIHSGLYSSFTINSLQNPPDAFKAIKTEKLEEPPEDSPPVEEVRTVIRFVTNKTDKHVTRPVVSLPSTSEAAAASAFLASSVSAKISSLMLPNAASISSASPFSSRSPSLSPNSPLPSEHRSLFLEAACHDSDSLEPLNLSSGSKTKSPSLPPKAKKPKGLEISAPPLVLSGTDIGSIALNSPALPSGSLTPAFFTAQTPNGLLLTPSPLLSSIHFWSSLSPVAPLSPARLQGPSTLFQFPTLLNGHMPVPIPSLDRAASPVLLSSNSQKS
How it was run: as §1

Chain of ELF1 (P32519 whole entry): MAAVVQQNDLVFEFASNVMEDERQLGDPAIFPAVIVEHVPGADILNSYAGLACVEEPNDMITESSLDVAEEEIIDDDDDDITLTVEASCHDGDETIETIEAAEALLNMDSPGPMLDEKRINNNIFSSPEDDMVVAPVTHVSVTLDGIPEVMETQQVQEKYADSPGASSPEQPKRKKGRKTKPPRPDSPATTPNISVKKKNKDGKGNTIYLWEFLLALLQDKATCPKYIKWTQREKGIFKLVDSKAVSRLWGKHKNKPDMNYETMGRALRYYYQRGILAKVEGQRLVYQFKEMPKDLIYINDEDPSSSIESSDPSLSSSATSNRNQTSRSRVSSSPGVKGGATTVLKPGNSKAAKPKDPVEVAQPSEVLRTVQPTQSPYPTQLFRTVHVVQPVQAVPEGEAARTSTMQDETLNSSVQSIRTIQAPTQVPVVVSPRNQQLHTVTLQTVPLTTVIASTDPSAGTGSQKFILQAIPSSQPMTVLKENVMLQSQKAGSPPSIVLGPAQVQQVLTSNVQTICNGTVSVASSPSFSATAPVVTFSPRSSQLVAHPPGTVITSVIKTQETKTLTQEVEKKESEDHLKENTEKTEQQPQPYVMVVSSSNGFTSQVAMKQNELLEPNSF
Chain of SPIB (Q01892 whole entry): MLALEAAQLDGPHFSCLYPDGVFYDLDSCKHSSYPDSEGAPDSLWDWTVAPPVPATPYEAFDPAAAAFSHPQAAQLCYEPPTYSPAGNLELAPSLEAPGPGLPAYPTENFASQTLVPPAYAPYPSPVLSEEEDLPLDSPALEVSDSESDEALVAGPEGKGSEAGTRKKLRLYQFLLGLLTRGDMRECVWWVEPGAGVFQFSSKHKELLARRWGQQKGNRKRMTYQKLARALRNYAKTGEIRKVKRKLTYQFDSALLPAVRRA

## ACATAA
[1]
  binding signal: 1.01 fold enrichment (6-mer frequency, TF over GST control)
[2]
  binding signal: 1.09 fold enrichment (6-mer frequency, TF over GST control)
[3]
  binding signal: 1.08 fold enrichment (6-mer frequency, TF over GST control)
[4]
  binding signal: 1.17 fold enrichment (6-mer frequency, TF over GST control)
[5]
  binding signal: 1.13 fold enrichment (6-mer frequency, TF over GST control)
[6]
  binding signal: 1.1 fold enrichment (6-mer frequency, TF over GST control)
[7]
  binding signal: 1.08 fold enrichment (6-mer frequency, TF over GST control)
[8]
  binding signal: 1.1 fold enrichment (6-mer frequency, TF over GST control)
[9]
  binding signal: 1.11 fold enrichment (6-mer frequency, TF over GST control)

## GCTAGC
[1]
  binding signal: 1.17 fold enrichment (6-mer frequency, TF over GST control)
[2]
  binding signal: 1.23 fold enrichment (6-mer frequency, TF over GST control)
[3]
  binding signal: 1.18 fold enrichment (6-mer frequency, TF over GST control)
[4]
  binding signal: 1.22 fold enrichment (6-mer frequency, TF over GST control)
[5]
  binding signal: 1.18 fold enrichment (6-mer frequency, TF over GST control)
[6]
  binding signal: 1.19 fold enrichment (6-mer frequency, TF over GST control)
[7]
  binding signal: 1.29 fold enrichment (6-mer frequency, TF over GST control)
[8]
  binding signal: 1.17 fold enrichment (6-mer frequency, TF over GST control)
[9]
  binding signal: 1.22 fold enrichment (6-mer frequency, TF over GST control)

## CTCCAA
[1]
  binding signal: 1.23 fold enrichment (6-mer frequency, TF over GST control)
[2]
  binding signal: 1.41 fold enrichment (6-mer frequency, TF over GST control)
[3]
  binding signal: 1.4 fold enrichment (6-mer frequency, TF over GST control)
[4]
  binding signal: 1.32 fold enrichment (6-mer frequency, TF over GST control)
[5]
  binding signal: 1.3 fold enrichment (6-mer frequency, TF over GST control)
[6]
  binding signal: 1.26 fold enrichment (6-mer frequency, TF over GST control)
[7]
  binding signal: 1.29 fold enrichment (6-mer frequency, TF over GST control)
[8]
  binding signal: 1.31 fold enrichment (6-mer frequency, TF over GST control)
[9]
  binding signal: 1.25 fold enrichment (6-mer frequency, TF over GST control)

## AAACAA
[1]
  binding signal: 1.24 fold enrichment (6-mer frequency, TF over GST control)
[2]
  binding signal: 1.33 fold enrichment (6-mer frequency, TF over GST control)
[3]
  binding signal: 1.2 fold enrichment (6-mer frequency, TF over GST control)
[4]
  binding signal: 1.38 fold enrichment (6-mer frequency, TF over GST control)
[5]
  binding signal: 1.28 fold enrichment (6-mer frequency, TF over GST control)
[6]
  binding signal: 1.26 fold enrichment (6-mer frequency, TF over GST control)
[7]
  binding signal: 1.32 fold enrichment (6-mer frequency, TF over GST control)
[8]
  binding signal: 1.21 fold enrichment (6-mer frequency, TF over GST control)
[9]
  binding signal: 1.36 fold enrichment (6-mer frequency, TF over GST control)

## CAACTT
[1]
  binding signal: 1.62 fold enrichment (6-mer frequency, TF over GST control)
[2]
  binding signal: 1.62 fold enrichment (6-mer frequency, TF over GST control)
[3]
  binding signal: 1.53 fold enrichment (6-mer frequency, TF over GST control)
[4]
  binding signal: 1.68 fold enrichment (6-mer frequency, TF over GST control)
[5]
  binding signal: 1.55 fold enrichment (6-mer frequency, TF over GST control)
[6]
  binding signal: 1.54 fold enrichment (6-mer frequency, TF over GST control)
[7]
  binding signal: 1.69 fold enrichment (6-mer frequency, TF over GST control)
[8]
  binding signal: 1.68 fold enrichment (6-mer frequency, TF over GST control)
[9]
  binding signal: 1.59 fold enrichment (6-mer frequency, TF over GST control)

## GCGATG
[1]
  binding signal: 1.2 fold enrichment (6-mer frequency, TF over GST control)
[2]
  binding signal: 1.48 fold enrichment (6-mer frequency, TF over GST control)
[3]
  binding signal: 1.37 fold enrichment (6-mer frequency, TF over GST control)
[4]
  binding signal: 1.23 fold enrichment (6-mer frequency, TF over GST control)
[5]
  binding signal: 1.31 fold enrichment (6-mer frequency, TF over GST control)
[6]
  binding signal: 1.25 fold enrichment (6-mer frequency, TF over GST control)
[7]
  binding signal: 1.34 fold enrichment (6-mer frequency, TF over GST control)
[8]
  binding signal: 1.29 fold enrichment (6-mer frequency, TF over GST control)
[9]
  binding signal: 1.31 fold enrichment (6-mer frequency, TF over GST control)

## TAAATG
[1]
  binding signal: 1.22 fold enrichment (6-mer frequency, TF over GST control)
[2]
  binding signal: 1.21 fold enrichment (6-mer frequency, TF over GST control)
[3]
  binding signal: 1.34 fold enrichment (6-mer frequency, TF over GST control)
[4]
  binding signal: 1.27 fold enrichment (6-mer frequency, TF over GST control)
[5]
  binding signal: 1.34 fold enrichment (6-mer frequency, TF over GST control)
[6]
  binding signal: 1.27 fold enrichment (6-mer frequency, TF over GST control)
[7]
  binding signal: 1.36 fold enrichment (6-mer frequency, TF over GST control)
[8]
  binding signal: 1.35 fold enrichment (6-mer frequency, TF over GST control)
[9]
  binding signal: 1.29 fold enrichment (6-mer frequency, TF over GST control)

## ATATCG
[1]
  binding signal: 1.09 fold enrichment (6-mer frequency, TF over GST control)
[2]
  binding signal: 1.16 fold enrichment (6-mer frequency, TF over GST control)
[3]
  binding signal: 1.14 fold enrichment (6-mer frequency, TF over GST control)
[4]
  binding signal: 1.08 fold enrichment (6-mer frequency, TF over GST control)
[5]
  binding signal: 1.16 fold enrichment (6-mer frequency, TF over GST control)
[6]
  binding signal: 1.13 fold enrichment (6-mer frequency, TF over GST control)
[7]
  binding signal: 1.23 fold enrichment (6-mer frequency, TF over GST control)
[8]
  binding signal: 1.17 fold enrichment (6-mer frequency, TF over GST control)
[9]
  binding signal: 1.19 fold enrichment (6-mer frequency, TF over GST control)
